According to the supplement of paper PMC4466236:
Over roughly 33,000 sequences, “E-score (dimensionless, -0.5 to 0.5)” has its median near -0.058; the highest 2% begin near 0.35. What follows is part of a selection rich in the highest values, with near analogues and random picks from the rest.

system: MvaT; assay: PBM 8-mer E-score (mean of HK and ME arrays) (E-score (dimensionless, -0.5 to 0.5)); higher = stronger relative binding preference
Description: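 Protein binding microarray: GST-tagged full-length MvaT (P. aeruginosa PAO1) bound to two universal double-stranded 60-mer arrays (ME and HK), each with a constant 25-mer primer and a variable 35-mer region covering all 8-mers. The 8-mer E-score (rank-based, range -0.5 to 0.5, >0.45 = specific binding) is the mean of the two arrays.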

Sequence | PBM 8-mer E-score
AAATAGGA | -0.0215
ACAATATG | 0.262
AATAGTCG | 0.218
GTTTAACA | 0.281
CAAAGGTA | -0.113
ATTTTATC | 0.202
GTAATTAC | 0.393
GCTCGAGA | -0.152
GCCCGACC | -0.267
CCTACCTC | -0.226
AAAAAATG | 0.0805
ACATAAAA | 0.23
CTATATAG | 0.388
GAACATTA | 0.276
CTTTTAAA | 0.361
TAAAAAAA | 0.321
CCACGGTC | -0.022
CCTATAAG | 0.0158
GAATAGAA | 0.105
CTTATTTC | 0.291
CTAATAGC | 0.0517
AATATAAT | 0.449
ACTAAAAA | 0.193
ACTACTGG | 0.0326
AGCACAAA | 0.0677

Sequence | PBM 8-mer E-score
GATATATC | 0.396
CAAAATAA | 0.343
ATAATTAT | 0.467
ATATAAGG | 0.31
AAAGTTTA | 0.353
GATTTAAA | 0.395
ATGTTTAG | 0.212
ATATTACA | 0.386
AAGTTGTC | 0.168
ATTAATCA | 0.405
AGTAGGTG | -0.0642
GATAATGA | 0.225
GTAAATGA | 0.222
AAAATTAC | 0.149
CAATTAGA | 0.202
AAATTGTC | 0.22
ATCAAGGC | -0.14
AAGTTAGT | 0.322
CGGAGCCA | -0.2
ATCTTGCC | 0.0286
GTCATAAC | 0.0325
CCAATATA | 0.367
AAGATTAT | 0.286
GGTCCGAA | -0.0643
CATAAGAA | 0.126

Sequence | PBM 8-mer E-score
GACGTACA | 0.034
AATATTCG | 0.326
GCTATTTA | 0.252
TATTGTAA | 0.379
CCGGGAGG | -0.293
GAGTTATC | 0.0914
ATAACTGG | 0.213
AATTATAC | 0.342
GCATATTA | 0.278
AAGTTATG | 0.349
AACAATTA | 0.391
AAATTACG | 0.256
ATTAAAGA | 0.264
TATTAGGA | 0.247
ATATTAAA | 0.466
CATACGTA | -0.0616
GTCGATCA | -0.174
CGTCCAAC | -0.205
AGACTAGA | 0.16
GTACATTA | 0.308
CGGAAAAG | 0.00958
CCAGTTAC | 0.14
GTATTAGA | 0.267
AATAACAA | 0.38
ACTAACTA | 0.381

Sequence | PBM 8-mer E-score
CACCGGTG | -0.153
CCAATGAA | -0.1
GATTGTTA | 0.204
ATCTGGAC | -0.0431
CTCTAATA | 0.364
GGTAATAA | 0.335
ATAATAGC | 0.362
CTGCATGC | -0.0882
CTTTAAAC | 0.229
CAAAGTAG | 0.0209
GGTATTTA | 0.27
CTTATACA | 0.229
AGTGCGCA | 0.13
CATATCAA | 0.174
TCTAATAA | 0.332
CTCGTAAG | -0.0264
AAAGCATA | 0.0331
AGTTATTA | 0.414
CTAATTGA | 0.11
GTTTTAAA | 0.282
AGATTAAA | 0.178
CGAAATAA | 0.374
AAAAAAGG | 0.0491
GGACCAAA | -0.139
CACTCGTC | -0.185

Sequence | PBM 8-mer E-score
ACTATAAT | 0.436
CACTAATA | 0.323
GAGCACGA | -0.273
GAACAATA | 0.267
CGCTTAGA | -0.0246
ACAATAAC | 0.324
GCAATTAA | 0.324
ACAATAAT | 0.401
ATCCCTTC | -0.172
AAACTATC | 0.301
GGCGTGTA | -0.134
CGGTTATA | 0.224
GTCTAATA | 0.269
GACTTATC | 0.0104
ATAAATTA | 0.42
AGTTATTG | 0.312
CTTGCAAG | 0.114
ATTAAACC | 0.249
GATTTAGC | 0.024
GCCGTCAC | -0.163
TATAATGA | 0.373
ATTATGTA | 0.377
CTCCACTC | -0.232
GCATTTTA | 0.177
AGCCCGGA | -0.201

Sequence | PBM 8-mer E-score
CGTATAAA | 0.209
AATAATCA | 0.259
GAACTTTA | 0.346
AATAATCT | 0.314
TAAGAACA | 0.123
CTATTAGA | 0.208
ATTATTGG | 0.293
AAGTTACT | 0.339
AGCGCGAT | -0.196
AAGACAGC | 0.081
AAATACAT | 0.33
TATCTACA | 0.17
CGAATAAG | 0.122
AATACAAG | 0.208
ATCTTTAG | 0.14
ATTATTAG | 0.411
ACTATTAG | 0.26
AGGATAAG | 0.0764
AGGCTTAG | -0.104
TCTATTAA | 0.285
ACTCAGAT | 0.101
CATTTATA | 0.347
CGGAGTTC | -0.106
GAATTCAA | 0.0832
ACTTTTAA | 0.383

Sequence | PBM 8-mer E-score
AAGGGTAA | 0.109
GTTAAATA | 0.396
AAATTATA | 0.45
CTATACAA | 0.202
GACTTTAA | 0.262
GCTGCCAA | -0.0483
CGGTGGCA | -0.169
GTGTGGGA | 0.0582
AACTATAA | 0.382
CCGTGCCC | -0.184
AGTTATAA | 0.43
ACAACTGA | 0.0852
CCCTGATC | -0.224
GAAATATA | 0.408
GAATTAAA | 0.385
CAGTTATA | 0.36
CTCGTCGC | -0.208
CTGAATAA | 0.226
GTGTTACA | 0.244
ACTATACT | 0.228
CCCTCACA | -0.151
CAGTTAAC | 0.221
AAATTCAA | 0.226
ACGTAATA | 0.29
CACAGACG | -0.11

Sequence | PBM 8-mer E-score
AATACATG | 0.224
CTGCAGCC | -0.148
AGAAATAG | 0.216
GCGATATA | 0.361
AATATCCC | 0.174
TACATAAA | 0.307
CTCGCCTA | 0.0159
AACATAAT | 0.371
CTGTCCTA | -0.112
ATAGTGTG | 0.179
ACAGGCCG | -0.147
CTTATAGA | 0.0191
GAATATTC | 0.349
GGACCCCA | -0.231
AAACTTAA | 0.326
CGCAGTCC | -0.172
GAGATAAC | 0.0136
AGCTGAGC | -0.262
TCGTGACA | -0.206
TTATAAAA | 0.399
AATAAGGT | 0.224
TATATACA | 0.456
TAGGGCAA | -0.0392
GTATATCA | 0.237
GTAAATAC | 0.228

Sequence | PBM 8-mer E-score
CTCGAGTA | -0.0253
ATCGTATA | 0.115
GCAAATAA | 0.325
AAATAATG | 0.387
CGATAGGA | -0.177
CTGTAATC | 0.0848
GTAATTCA | 0.191
CACTATAG | 0.196
ATATAATG | 0.402
ATTAATTC | 0.415
GAAAGTGA | 0.135
ACAATACG | 0.0961
CAATAGTA | 0.264
AGTCCCGC | -0.186
CATTACGA | 0.0396
AGCCCTAT | -0.14
AATTTATG | 0.273
AACGGGCA | -0.142
AATGTTAC | 0.186
TTTTAAAA | 0.409
AAAATATT | 0.435
CATAGGAG | 0.0253
ACAGATAA | 0.287
AGAGATAA | 0.144
TGTTAACA | 0.33

Sequence | PBM 8-mer E-score
CATTTTAA | 0.176
GGTAATAC | 0.249
CCAATACA | 0.142
GACGCGCA | -0.188
AGCTGGGG | -0.186
GTTAATGA | 0.264
ATAATTCC | 0.254
CTCACCAC | -0.026
CAATTAAA | 0.305
GACATATC | 0.113
CTAATTCA | 0.228
ATTTATTA | 0.434
GAGTATTA | 0.269
CGTTAATC | 0.127
CAACGGCG | -0.221
AGTTATAT | 0.437
CATTAATA | 0.369
CAGATATA | 0.237
CGCTGGAA | -0.092
CGCACCCG | -0.242
GCCGCTCA | -0.105
TATTTACA | 0.374
ATAACAAT | 0.355
ACACTAAT | 0.345
CTAATACA | 0.325

Sequence | PBM 8-mer E-score
AATGGGGT | 0.0941
ATAACAAC | 0.228
GTACATAA | 0.297
GTTAAAGA | 0.11
GATAATAA | 0.404
ACTGGACG | -0.0771
GCATCGGA | -0.11
CATTTATC | 0.241
AATAATGC | 0.384
GATTAAAC | 0.191
ATGTTGGG | 0.105
AGAGTTCG | 0.00443
GGTTAAAC | 0.0681
AATATATG | 0.446
ACGATATA | 0.328
ATTTGGAA | 0.0956
AATTATGG | 0.285
GAATAAAA | 0.354
AGTTAACA | 0.348
GATTTAGA | 0.0137
AGATAACC | -0.021
AAGTTTAT | 0.358
CACATAAC | 0.209
CAATTTAG | 0.2
ATATACAT | 0.365

Sequence | PBM 8-mer E-score
CTAGTTAA | 0.36
AGCGGGAT | -0.138
CCGGTAAA | 0.0751
ATATATGG | 0.42
ATAAATAA | 0.442
AATTCGAC | -0.053
GAAGTTGA | 0.0448
ATATGCCA | 0.181
AAAATACG | 0.184
AACGAGAG | -0.094
AACATATC | 0.286
AGTTATAG | 0.316
ACTTTATA | 0.39
AATGTTAG | 0.209
AAGTTAAG | 0.243
AGGTCGTG | -0.0505
ACAAGTTA | 0.338
CAATGTAA | 0.236
TCTCCTCA | -0.177
ACTATATA | 0.452
TTAATGAA | 0.393
GGCGTGGA | -0.173
ATAATGGA | 0.238
ATTAATAG | 0.426
ACAATAAG | 0.276

Sequence | PBM 8-mer E-score
AGATAAAA | 0.178
ACACAAAT | 0.237
CGCGCATA | 0.113
CTGTGTGC | 0.0347
ATTTAAAT | 0.474
TGACTGCA | -0.107
AAGTACTT | 0.41
GATAACGA | 0.0582
TGGCGACA | -0.132
GTAGTTTA | 0.297
CGTTAATA | 0.31
CAATAACC | 0.223
GATTATCA | 0.193
AATATACC | 0.324
GGTTTATA | 0.242
ATATTTTG | 0.319
AGCGCAAA | 0.162
CATTAAGG | 0.0854
AAACCCTT | -0.0425
ATCATAAA | 0.308
CCTAATAA | 0.266
AAAGCGTT | 0.0685
ACTTATCA | 0.196
AGAACTTA | 0.256
CATGATAC | 0.111

Sequence | PBM 8-mer E-score
CCGGCGCA | -0.0431
AAGTTCAA | 0.398
CTCAATAA | 0.307
TATTACAA | 0.351
AAGATCGC | -0.0523
GTTTCACA | -0.00657
CTATGCAG | -0.146
ACATATAA | 0.446
CAAGCACG | -0.238
GCTATAGA | -0.132
CGAAATGC | -0.0574
CTGAGCAA | -0.0891
ATTGTTAA | 0.393
AAAAATTG | 0.117
ATATGTTC | 0.231
CACTTATA | 0.326
ATTATAGC | 0.282
CTACCCAC | -0.0554
GTATACAC | 0.209
CCAATCGG | -0.128
GATAACAA | 0.263
AATTTGGC | 0.161
AAATTTAC | 0.11
